Source: PubChem BioAssay (NCI)
This is part of a sample that, as a whole, favours compounds with a hit. Of some 83,000 tested, about 20% had one in any assay.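 How to read the values: 0–100, growth inhibition (40 = 60% inhibited); 0, no net growth; -100 to 0, cell death (-40 = 40% of starting cells died; -100 = all dead).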 Values without a mark were called inactive. Active and inactive are the calls of the source. The calls were made as follows: active = growth percent below 10; inactive = the rest.

The compounds below were run on HL-60(TB) leukemia (assay: NCI-60 one-dose screen, 48 h (100 = growth as untreated, 0 = no growth, -100 = all killed)). Conditions: 10 µM unless noted.
`O=C(Nc1ccc(Cl)cc1)c1cc2ccccc2cc1OP(=O)(O)O` was tested, and the growth was 37.3%. For `Nc1nc(N)c(C=Nc2ccc(Br)cc2)c(Nc2ccc(Br)cc2)n1`, the growth was 90%. `O=[N+]([O-])C=C(c1ccccc1)c1ccccc1` was tested, and the growth was 60.2%. `Nc1nc(-c2ccccc2)nc(N)c1N=O` gave a growth of 18.8%. `O=C(Nc1nc2ccc(S(=O)(=O)Nc3ccc(C4(C(F)(F)F)CC4)cc3)cc2[nH]1)c1cnccn1` was tested, and the growth was -12.2% (active). For `COc1cc(-c2nn(-c3ccc(NC(=O)c4ccc(Cl)c(C(F)(F)F)c4)cc3)cc2-c2ccncc2)ccc1Cl`, the growth was 12%. `COc1ccc2c(c1)sc1nc(-c3ccc(N(C)C)cc3)cn12` was tested, and the growth was 65.4%. Compound `COc1ccc(OC)c(-c2nc(SCC(=O)c3ccc(C#N)cc3)[nH]c(=O)c2C#N)c1` has a growth of 106%. With `Cc1cc(C(=O)O)c(N)c(C)n1` the growth was 102%. With `COc1cc2c(cc1OC)C(C(CCCCCC(CCC(C)C)C1NCCc3cc(OC)c(OC)cc31)CCC(C)C)NCC2` (configuration not stated) the growth was -12.4% (active). Compound `Nc1ccc(S(=O)(=O)c2ccc(Cl)cc2)cc1` has a growth of 100%. In the case of `C=C1CCC2C3(C)COC(c4ccc(N(C)C)cc4)OC3CCC2(C)C1C/C=C1/C(=O)OCC1O` (configuration not stated), the growth is reported as 15.3%.
